The list is not random: actives were taken first. Their share in the collection is about 2%.
NR2F2 inh: NR2F2 transcriptional activity inhibitors, primary screen, cell-based, luciferase reporter, HEK293T, luminescence | COUP transcription factor 2 (Homo sapiens), P24468 | HEK293T NGFI-A luciferase reporter | inhibition, % at 8.6 µM | actives 0.7% (n = 370,000) | AID 686940, 2013;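 active = inhibition above a per-plate cutoff, mean inhibition of test wells between control levels plus 3 SD, cut at about 38% in these data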;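 note: cells cotransfected with COUP-TFII expression vector driving the NGFI-A reporter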
Target sequence (P24468 whole entry, looked up): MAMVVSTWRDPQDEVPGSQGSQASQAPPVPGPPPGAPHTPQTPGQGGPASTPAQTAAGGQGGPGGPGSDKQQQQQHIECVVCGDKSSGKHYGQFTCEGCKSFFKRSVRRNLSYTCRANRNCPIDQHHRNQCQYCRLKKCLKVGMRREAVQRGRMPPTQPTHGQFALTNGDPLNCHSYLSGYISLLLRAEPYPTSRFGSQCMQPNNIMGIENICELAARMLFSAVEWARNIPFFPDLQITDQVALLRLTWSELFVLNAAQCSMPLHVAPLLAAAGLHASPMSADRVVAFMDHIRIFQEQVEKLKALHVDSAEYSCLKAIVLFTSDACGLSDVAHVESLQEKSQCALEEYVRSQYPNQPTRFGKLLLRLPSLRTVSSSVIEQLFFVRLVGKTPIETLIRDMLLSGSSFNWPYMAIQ
697 NFkB inh: inhibitors of PMA/ionomycin-induced NF-kB reporter, 697 cells, primary screen, B-cell NF-kB inhibitor project, cell-based, luminescence, uHTS; 697 B-cell NF-kB luciferase reporter, 16 h; inhibition, % at 4 µM; actives 0.33% (n = 330,000); AID 435022, 2010; in the data active = inhibition above about 35%
Jurkat NFkB inh: inhibitors of induced NF-kB luciferase reporter, primary screen, TCR NF-kB activation inhibitor project, cell-based, luminescence, uHTS; Jurkat, PMA/ionomycin-induced NF-kB luciferase reporter; actives 0.53% (n = 330,000); AID 435003, 2010; inhibition, % at 4 µM; in the data active = inhibition above about 50%
GalR3 antagonist: GalR3 antagonists in HEK293 cells, primary screen, cell-based, fluorescence readout | inhibition, % at 3 µM | Galanin receptor type 3 (Homo sapiens), O60755 | HEK293 GalR3-CNG cAMP membrane potential fluorescence; galR3 body fused to GalR1 C-terminus | AID 651719, 2012 | actives 0.44% (n = 360,000);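 active = inhibition above the screen-wide average plus 3 SD, cut at about 13% in these data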;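 note: forskolin and galanin both at EC90 stimulate the cells; cAMP rise reported by CNG channel membrane potential dye signal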
Gli-Sufu antag: Gli-Sufu pathway antagonists, primary screen, luciferase luminescence, Sufu-KO-LIGHT cells, uHTS. Sufu-KO-LIGHT fibroblasts, Gli luciferase reporter luminescence. inhibition, % at 5 µM. actives 0.74% (n = 340,000);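 active = inhibition above about 55%, limit read from the data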
Gal4-VP16 ctr: Gal4-VP16 luciferase reporter inhibitors, counter-screen for COUP-TFII antagonist project, cell-based, luminescence, HEK293; shares compounds with NR2F2 inh; inhibition, % at 8.5 µM; AID 687007, 2013; actives 25% (n = 2,500); in the data active = inhibition above about 13%
COUP-TFII conf: NR2F2 transcriptional activity inhibitors, confirmation, cell-based, luciferase reporter, HEK293, triplicate | shares compounds with NR2F2 inh | HEK293 NGFI-A luciferase reporter, luminescence | inhibition, % at 8.5 µM | actives 45% (n = 2,500) | AID 687008, 2013;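 active = mean inhibition over three repeats above a set limit taken from the earlier primary screen, cut at about 38% in these data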
Numbers stand for hits.

Screening COc1ccc(CN2CCN(C(=O)c3ccc(S(=O)(=O)NCc4ccco4)cc3)CC2)cc1 returned NR2F2 inh 45, 697 NFkB inh inactive, Jurkat NFkB inh inactive, GalR3 antagonist inactive, Gli-Sufu antag inactive, Gal4-VP16 ctr inactive and COUP-TFII conf inactive.
Fc1ccccc1-c1n[nH]c(=S)n1N=Cc1cccc(OCc2ccccc2)c1 was read as NR2F2 inh inactive.
For CC(=O)N(/N=C1\Sc2ccccc2C1=O)c1ccc(C)cc1C the results were NR2F2 inh 64, 697 NFkB inh inactive, Jurkat NFkB inh inactive, GalR3 antagonist inactive, Gli-Sufu antag inactive, Gal4-VP16 ctr 24 and COUP-TFII conf 76.
`Cc1ccc(N2CCN(/N=C\c3cccnc3)CC2)cc1` gave NR2F2 inh inactive.
CCN(CC)S(=O)(=O)c1ccc(/C=C/C(=O)Nc2ccc(F)c(F)c2F)cc1 was read as NR2F2 inh 62.5, 697 NFkB inh inactive, Jurkat NFkB inh inactive, GalR3 antagonist inactive, Gli-Sufu antag inactive, Gal4-VP16 ctr inactive and COUP-TFII conf 47.4.
`O=C1N(CCCO)CCC12CCC(c1ccccc1)CC2` (stereo not given) gave NR2F2 inh inactive.
`CCCC(=O)N1CCC(C(=O)NC2CCCc3ccccc32)CC1` (stereo not given) gave NR2F2 inh inactive.
`CCOC(=O)[C@@]12CCCC=C1N(CCc1ccc(Cl)cc1)C(=O)[C@H]2CC(=O)N1CCC(c2ccccc2)CC1` gave NR2F2 inh inactive.
Screening COc1cccc(S(=O)(=O)NCc2ccc(C(=O)Nc3ccc(Cl)cc3)cc2)c1 returned NR2F2 inh inactive, 697 NFkB inh inactive, Jurkat NFkB inh inactive, GalR3 antagonist inactive and Gli-Sufu antag inactive.
COc1ccc2cc(C(=O)N3CCN(c4ccccc4F)CC3)[nH]c2c1 was read as NR2F2 inh inactive, 697 NFkB inh inactive, Jurkat NFkB inh inactive and GalR3 antagonist inactive.
For Cc1ccc2[nH]c3c(NCc4ccco4)ncnc3c2c1 the results were NR2F2 inh 47, 697 NFkB inh inactive, Jurkat NFkB inh inactive, GalR3 antagonist inactive, Gli-Sufu antag inactive, Gal4-VP16 ctr inactive and COUP-TFII conf inactive.
Screening Cn1nc(C(F)(F)F)c(C#N)c1N1CCN(c2ccc(F)cc2)CC1 returned NR2F2 inh 45, 697 NFkB inh inactive, Jurkat NFkB inh inactive, GalR3 antagonist inactive, Gli-Sufu antag inactive, Gal4-VP16 ctr inactive and COUP-TFII conf inactive.
`COc1ccccc1-n1c(-c2ccccc2)c[nH]c1=S` gave NR2F2 inh inactive, GalR3 antagonist inactive and Gli-Sufu antag inactive.
For Cc1cccc(C)c1OCc1cc(C(=O)N(Cc2c(C)nn(C)c2C)C2CC2)no1 the results were NR2F2 inh 50.8, 697 NFkB inh inactive, Jurkat NFkB inh inactive, GalR3 antagonist inactive, Gli-Sufu antag inactive, Gal4-VP16 ctr inactive and COUP-TFII conf inactive.
O=[N+]([O-])c1ccc(N2CCN(c3ccc([N+](=O)[O-])cc3CO)CC2)c(CO)c1 was read as NR2F2 inh 60, 697 NFkB inh inactive, Jurkat NFkB inh inactive, GalR3 antagonist inactive, Gli-Sufu antag inactive, Gal4-VP16 ctr inactive and COUP-TFII conf inactive.
N=C1C=CC(=C(c2ccc(N)cc2)c2ccc(N)cc2)C=C1 was read as NR2F2 inh 46, GalR3 antagonist inactive, Gli-Sufu antag inactive, Gal4-VP16 ctr 14 and COUP-TFII conf 63.

Compound activity: PubChem BioAssay, several laboratories
